Screening data from PubChem BioAssay.
HIF act – HIF pathway transcriptional activation. U2OS HRE-luciferase reporter, luminescence; normalized: DMSO 0%, desferrioxamine 100%. activation, % at 7.5 µM (by protocol). 300,000 tested, 0.32% active. AID 1910;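 active means mean activation of at least 10% of the iron chelator positive control signal, with at least half of replicates also reaching 10%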
aSyn 5UTR inh – 5' untranslated region of α-synuclein, MLPCN primary screen; alpha-synuclein 5'UTR reporter, inhibitor activity; inhibition, % (tested at 7.5 µM); 300,000 tested, 0.82% active; AID 1813; in the data active means inhibition above about 60%;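 further: H4 neuroglioblastoma cells stably carrying SNCA 5'UTR luciferase fusion; 0% = DMSO wells and 100% = positive control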
KLF5 inhibitor – inhibitors of KLF5 expression. DLD-1 KLF5 promoter-luciferase reporter, luminescence. inhibition, % at 5 µM. 290,000 tested, 0.23% active;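 active means inhibition above a per-plate limit of that plate's mean compound inhibition plus 3 SD, cut at about 60% in these data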;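 further: 0% = DMSO wells and 100% = LY294002 at 200 µM; higher means less KLF5 promoter-driven luciferase light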
Wee1 stabilizer – inhibitors of human Wee1 degradation; P30291; reporter increase, % at 5 µM; 220,000 tested, 1.2% active; HeLa Luc-Wee1K328M stability, luciferase luminescence; 100% = proteasome inhibitor MG132 effect;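 active means activation above the mean of all tested compounds plus 3 SD, set per screening run, cut at about 8.8% in these data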;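 further: cells exposed to compound for 20 h before luminescence read; 0% = DMSO alone and 100% = MG132 at 30 µM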
Target sequence (P30291 whole entry K328M): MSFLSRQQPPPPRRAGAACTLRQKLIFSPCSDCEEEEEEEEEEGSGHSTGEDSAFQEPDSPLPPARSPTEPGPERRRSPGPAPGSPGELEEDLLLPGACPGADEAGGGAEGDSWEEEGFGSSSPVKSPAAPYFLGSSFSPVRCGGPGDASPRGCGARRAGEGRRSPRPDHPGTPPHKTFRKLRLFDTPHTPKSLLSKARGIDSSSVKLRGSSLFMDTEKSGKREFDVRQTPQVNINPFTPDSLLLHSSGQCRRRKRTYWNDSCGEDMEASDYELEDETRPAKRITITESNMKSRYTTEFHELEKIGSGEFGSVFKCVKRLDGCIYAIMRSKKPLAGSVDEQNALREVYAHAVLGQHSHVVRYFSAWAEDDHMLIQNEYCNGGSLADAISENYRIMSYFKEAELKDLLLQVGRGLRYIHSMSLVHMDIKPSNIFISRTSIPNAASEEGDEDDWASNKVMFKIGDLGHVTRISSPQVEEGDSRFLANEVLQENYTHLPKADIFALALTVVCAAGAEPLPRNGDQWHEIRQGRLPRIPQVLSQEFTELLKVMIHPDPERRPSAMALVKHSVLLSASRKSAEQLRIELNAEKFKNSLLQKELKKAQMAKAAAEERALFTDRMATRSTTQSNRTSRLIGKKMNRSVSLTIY
Platelet DG rel – modulates dense granule release in human platelets. human platelet-rich plasma, SFLLRN dense granule ATP release, luminescence. inhibition, %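 (compounds screened at 7.5 µM in platelet-rich plasma)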. 300,000 tested, 0.22% active;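 active means mean replicate score, as percent of positive control, at or above 50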
An asterisk follows results filed as active; x = not tested or not shown. The list is not random: actives were taken first. Their share in the collection is about 2.1%.

SMILES | HIF act | aSyn 5UTR inh | KLF5 inhibitor | Wee1 stabilizer | Platelet DG rel
C/C(CC(=O)N1CCCC1)=N\NC(=O)c1cc2ccccc2cc1O | 0 | -18 | -15 | 12* | -1
O=C(NCC(c1cccs1)N1CCOCC1)C1CCN(S(=O)(=O)c2c(Cl)cccc2Cl)CC1 (centres undefined) | -1 | 10 | x | x | 4
CC(C)OC(=O)/C(C#N)=C/c1cn(Cc2ccccc2)c2ccccc12 | 0 | 75* | -21 | 0 | 11
COc1ccc(S(=O)(=O)N(C)C)cc1NC(=O)CCCSc1ccccc1 | 0 | 13 | -28 | x | -9
COc1ccc(/C=N/Nc2nncc3ccccc23)cc1 | 1 | 67* | -91 | 4 | 68*
CCC(C)NC(=O)C1CCN(C(=O)c2ccccc2)CC1 (centres undefined) | x | x | 10 | 1 | x
CN1CCc2c(sc(NC(=O)c3ccc([N+](=O)[O-])o3)c2C(N)=O)C1 | -2 | 86* | 34 | x | 21
c1ccc(-c2ncc3c(ccc4ccccc43)n2)cc1 | 0 | 68* | -15 | -3 | -2
CCN(CC)CCNc1ncnc2c1sc1nc(N3CCOCC3)c3c(c12)CC(C)(C)SC3 | -1 | 18 | -12 | 0 | 3
Cc1cccc(N2CCN(C(=O)c3ccncc3)CC2)c1C | 2 | 14 | 17 | 3 | -5
CN(Cc1ccccc1)C(=O)c1ccc2c(c1)OCO2 | 0 | 23 | -27 | 0 | 0
O=C(Nc1cccc(NC(=O)c2ccccc2Cl)c1)c1ccc([N+](=O)[O-])o1 | -2 | 86* | 10 | x | 3
COc1cccc(C(=O)Oc2c(Br)cc(Br)cc2/C=N/NC(=O)c2cc(C)[nH]n2)c1 | 5 | 64* | 51 | -3 | 16
Cc1ccc(C(=O)CSc2nnc(N)s2)c(C)c1 | 2 | -92 | -88 | 8 | 4
Cc1ccn2cc(-c3ccc(Br)cc3)nc2c1 | -1 | 63* | -44 | 2 | 32
CN(C(=O)C1CCC(=O)N(Cc2ccccc2F)C1)C1CCOCC1 (centres undefined) | 0 | -8 | -24 | x | 25
Cc1ccc(-c2c(C#N)c(N)n(-c3ccccc3)c(=O)c2C#N)cc1 | 0 | -1 | -3 | 0 | 54*
Cc1nnc(NC(=O)CSc2nnnn2Cc2ccccc2)s1 | 0 | -24 | -29 | -2 | 5
CCOc1cc(/C=N/NC(=O)c2cccnc2)ccc1OCc1ccc(C(=O)OC)o1 | 14* | 3 | 20 | 2 | 0
CC(=NCCc1c(C)[nH]c2ccc(OCc3ccccc3)cc12)C1=C(O)CC(c2ccccc2)CC1=O (centres undefined) | 0 | 10 | -33 | -1 | 5
CC1CN(S(=O)(=O)c2ccc(C(=O)Nc3nnc(-c4ccc5c(c4)CCCC5)o3)cc2)CC(C)O1 (centres undefined) | 0 | 76* | -26 | 1 | 38
Cn1cccc1/C=C1\SC(=S)N(NC(=O)c2ccccc2)C1=O | x | x | -10 | 9.0* | x
Cc1ccc(C(=O)O/N=C(\N)c2ccccn2)cc1 | -5 | 65* | 38 | x | 104*
O=C(c1ccccc1)c1ccc(O)cc1O | 0 | -3 | -23 | 0 | 6
COc1ccc(C(=O)/C=C/C(=O)N(CC(=O)NC2CCCCC2)Cc2cccs2)c(O)c1 | -6 | 71* | 15 | -4 | 23
SMILES | HIF act | aSyn 5UTR inh | KLF5 inhibitor | Wee1 stabilizer | Platelet DG rel
CC(C)=NOC(=O)c1c(C)noc1-c1snnc1C | 60* | -18 | -14 | 1 | -7
COc1ccc(OC)c(S(=O)(=O)N2CCN(C(=O)CCc3ccccc3)CC2)c1 | 0 | 10 | -47 | x | -1
CCOc1ccc(N(CC(=O)Nc2c(C)n(C)n(-c3ccccc3)c2=O)S(=O)(=O)c2ccccc2)cc1 | 0 | 23 | -25 | 11* | -1
C/C(=N/NC(=O)c1cc(C2CC2)[nH]n1)c1cccs1 | -5 | 84* | -46 | 1 | 21
CNc1nc(-c2c[nH]c3ccccc23)cs1 | -1 | 8 | -25 | 1 | -2
CNc1cc(C)nc(-n2nc(C)cc2C)n1 | 1 | -14 | 7 | 1 | 2
COc1ccccc1CNC(=O)CCNS(=O)(=O)c1ccc2[nH]c(=O)oc2c1 | 0 | -21 | 10 | x | -17
Cc1nc2ccc(NC(=O)c3cc(Cl)ccn3)cc2s1 | 0 | -74 | -81 | x | 12
Cc1ccc(-c2nc3ccccc3[nH]2)s1 | 2 | -80 | -136 | 2 | 59*
O=C(NCC1CCCO1)c1cc(C(=O)C2CCCCC2)c[nH]1 (centres undefined) | 0 | -14 | -7 | 2 | 0
CCOc1ccc(/C=C2\SC(=S)N(CCC(=O)O)C2=O)cc1 | -2 | 115* | 35 | -5 | 1
Cc1cccc(NC(=O)CNC(=O)CN2C(=O)NC3(CCCCC3C)C2=O)c1C (centres undefined) | 0 | 0 | x | x | -8
CCOc1ccc(-n2c(C)nc3cc(C(=O)NCc4ccco4)ccc32)cc1 | -1 | 16 | -39 | 9.5* | 13
COc1ccc(-c2nnc(SCC(=O)Nc3ccc(C)cc3)n2C)cc1 | 0 | -1 | 2 | 9.8* | 0
CCS(=O)(=O)c1ccc2oc(Nc3ccccc3Cl)nc2c1 | 3 | -154 | -93 | x | 57*
CC(=O)Nc1ccc(NC2=C/C(=N/S(=O)(=O)c3cccs3)c3ccccc3C2=O)cc1 | -2 | 83* | -32 | -1 | 6
O=C(O)CN1CCc2ccccc2C1 | 0 | -12 | -26 | -1 | 4
Cc1csc2c(NCCCN3CCOCC3)ncnc12 | -1 | 15 | -11 | 1 | 1
Cc1sc(NC(=O)/C=C/c2ccc(C(C)C)cc2)c(C#N)c1C | 0 | -44 | -23 | 0 | -3
Nc1ccc(C(=O)N/N=C/c2cn(Cc3cccc(F)c3)c3ccccc23)cc1 | 0 | 70* | -28 | x | 9
Cn1c(=O)oc2cc(S(=O)(=O)N3CCCC(C(=O)Nc4ccccn4)C3)ccc21 (centres undefined) | 0 | 4 | 5 | -1 | 25
COc1ccccc1-c1cc(C(F)(F)F)nc(S(=O)(=O)CCCC(=O)NCc2ccc(F)cc2)n1 | 26* | -20 | -23 | 4 | 14
COc1ccc(CCNC(=O)COC(=O)CCC(=O)c2ccc(F)cc2)cc1OC | 299* | 4 | -4 | 0 | 1
Cc1ccc(/C=N/NC(=O)c2nnn(-c3nonc3N)c2-c2cccs2)cc1 | 0 | 69* | 11 | x | -14
COc1ccc(/C=C2\SC(=O)N(CCC(=O)Nc3ccccc3)C2=O)cc1OC | 0 | 82* | 12 | -1 | -85
c1csc(-c2nc3ccccc3[nH]2)c1 | x | x | -108 | -2 | x
O=C(CCc1ccncc1)N1CCCC(Nc2ccc(F)c(F)c2)C1 (centres undefined) | 0 | 4 | -11 | x | 0
CC1CCc2sc3ncnc(N4CCN(CCO)CC4)c3c2C1 (centres undefined) | 0 | 12 | -42 | x | 10
Cc1ccc(NC2=C/C(=N/S(=O)(=O)c3cccs3)c3ccccc3C2=O)cc1C | 1 | -155 | -19 | 4 | 6
CCOC(=O)c1ccccc1NC(=S)N1CCC(C)CC1 | 0 | 2 | -7 | -2 | -12
